MEX-5 binding: MEX-5 zinc finger RNA-binding disruptors – biochemical, C. elegans, fluorescence polarization, MLPCN library, primary screen; Zinc finger protein mex-5 (Caenorhabditis elegans), Q9XUB2; MEX-5/FITC-TCR2 RNA binding; hits give low values; activity score (negative = inhibition of binding), % at 10 µM; hit rate 0.38% among 300,000; AID 1832, 2009;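 active = inhibition past about -25% in most replicates, and total fluorescence under double the plate's negative control median, limit read from the data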
EBV gp42 inh: Epstein-Barr virus gp42 inhibitors, primary screen, biochemical, uHTS, fluorescence polarization. Glycoprotein 42 (Epstein-Barr virus (strain AG876)), Q1HVG2. Fluorescence polarization binding assay, mP read-out. inhibition, % (tested at 21.74 µM). hit rate 0.42% among 220,000. AID 1085, 2008; in the data active = inhibition above about 50%
E coli Lon inh: inhibitors of E. coli Lon protease, primary screen, biochemical, fluorescence polarization; AID 602123, 2011; purified E. coli Lon protease; hit rate 0.42% among 360,000; inhibition, % at 7.94 µM; in the data active = inhibition above about 13%, passing the limit was not always enough
Target sequence (P0A9M0 whole entry, looked up): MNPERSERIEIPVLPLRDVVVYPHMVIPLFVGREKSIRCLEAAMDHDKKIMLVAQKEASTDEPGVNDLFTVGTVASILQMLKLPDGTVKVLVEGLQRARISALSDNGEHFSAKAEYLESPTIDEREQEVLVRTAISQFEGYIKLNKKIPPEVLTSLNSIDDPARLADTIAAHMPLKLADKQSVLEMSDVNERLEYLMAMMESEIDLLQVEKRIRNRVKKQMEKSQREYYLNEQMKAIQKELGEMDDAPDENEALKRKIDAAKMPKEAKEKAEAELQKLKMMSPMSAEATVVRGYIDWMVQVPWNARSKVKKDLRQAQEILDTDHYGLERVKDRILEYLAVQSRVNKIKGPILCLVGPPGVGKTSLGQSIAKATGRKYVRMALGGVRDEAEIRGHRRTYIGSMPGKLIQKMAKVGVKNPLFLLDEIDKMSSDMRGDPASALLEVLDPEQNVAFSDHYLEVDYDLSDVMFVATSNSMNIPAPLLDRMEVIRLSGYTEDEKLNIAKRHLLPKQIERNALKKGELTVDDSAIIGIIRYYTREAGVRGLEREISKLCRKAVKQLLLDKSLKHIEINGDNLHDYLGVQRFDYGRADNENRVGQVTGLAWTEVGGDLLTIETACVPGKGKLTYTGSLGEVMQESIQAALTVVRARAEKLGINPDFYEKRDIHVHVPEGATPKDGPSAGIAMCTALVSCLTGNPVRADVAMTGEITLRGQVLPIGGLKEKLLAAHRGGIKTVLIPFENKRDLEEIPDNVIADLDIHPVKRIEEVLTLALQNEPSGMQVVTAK
GLD-1 TGE inh: GLD-1/TGE RNA complex disruptors, primary screen, biochemical, fluorescence polarization; Female germline-specific tumor suppressor gld-1 (Caenorhabditis elegans), Q17339; purified GLD-1 + fluorescein TGE RNA; inhibition, % at 5.96 µM; hit rate 0.44% among 320,000;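 active = percent inhibition above a per-plate cutoff, the plate mean of test compounds plus 3 SD, cut at about 30% in these data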
MCL1 BIM primary: inhibitors of MCL1 binding to BIM-BH3, primary screen, biochemical, fluorescence polarization. AID 2057, 2009. GST-MCL1 / FITC-Bim-BH3 fluorescence polarization. inhibition, % at 10.9 µM. hit rate 0.68% among 320,000. Induced myeloid leukemia cell differentiation protein Mcl-1 (Homo sapiens), Q07820;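 active = inhibition above the mean inhibition of all tested compounds plus 3 SD, set per campaign, cut at about 40% in these data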;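 also: higher means more loss of mP so more displacement of Bim peptide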
BCLXL inh: inhibitors of human Bcl-xL, primary screen, biochemical, fluorescence polarization, HTS; inhibition, % at 10.9 µM; GST-Bcl-xL / FITC-Bim BH3 peptide fluorescence polarization; AID 2129, 2009; Bcl-2-like protein 1 (Homo sapiens), Q07817; hit rate 0.7% among 320,000;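 active = inhibition above the mean of all tested compounds plus 3 SD, cutoff set per campaign, cut at about 30% in these data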;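 also: inhibitors lower millipolarization by displacing the labeled peptide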
GLD-1 TGE cf: GLD-1/TGE RNA binding inhibitors, retest, confirmation, biochemical, fluorescence polarization, triplicate; hit rate 10% among 550; shares compounds with GLD-1 TGE inh; AID 2459, 2010; inhibition, % at 5.96 µM; GLD-1/FL-TGE RNA fluorescence polarization;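 active = average inhibition across triplicates above the hit cutoff set in the primary screen, cut at about 32% in these data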
eLon confirm: E. coli Lon protease inhibitor retest, confirmation, biochemical, fluorescence polarization; shares compounds with E coli Lon inh; AID 602230, 2012; inhibition, % at 7.94 µM; hit rate 31% among 1,400; purified E. coli Lon; in the data active = inhibition above about 16%
Large screens that a line does not name were inactive (follow-up assays come after a bar, where shown). In the library only some 1.5% were active in any assay of this set; here they are far more common.

CCOC(=O)/C=c1\s/c(=C\c2ccc(C)cc2)c(=O)n1CC(=O)NCc1ccco1	E coli Lon inh 24 | eLon confirm inactive
Oc1cc(CNC2CCCCC2)c(O)cc1CNC1CCCCC1	E coli Lon inh 45.2 (no result: MEX-5 binding, EBV gp42 inh, GLD-1 TGE inh, MCL1 BIM primary, BCLXL inh) | eLon confirm 17.4
Cn1c(=O)c(NC2CCCCC2)c2c3c(cccc31)C(=O)c1ccccc1-2	EBV gp42 inh 139.3, E coli Lon inh 117.9 (no result: MEX-5 binding, GLD-1 TGE inh, MCL1 BIM primary, BCLXL inh) | eLon confirm inactive
CC1(Cc2ccc(F)cc2)C(=O)Nc2ccc(S(=O)(=O)NC3CCCCC3)cc21 (stereo not drawn)	none (no result: MEX-5 binding, EBV gp42 inh, GLD-1 TGE inh, MCL1 BIM primary, BCLXL inh)
O=C(CCN1C(=O)S/C(=C\c2ccccc2)C1=O)Nc1ccc(O)cc1C(=O)O	E coli Lon inh 18.6 (no result: EBV gp42 inh) | eLon confirm inactive
Cc1ccccc1OCC(=O)NNC(=O)CSc1nc(N)cc(N)n1	none
O=C1/C(=C/C=C/c2ccccc2)Oc2c1ccc(O)c2CN1CCN(CCO)CC1	none
COc1ccc(C(CNC(=O)C(=O)Nc2ccc3c(c2)OCCO3)N2CCN(C)CC2)cc1 (stereo not drawn)	none (no result: EBV gp42 inh)
Cc1onc(-c2ccccc2)c1C(=O)OCC(=O)NCc1ccc(F)cc1	GLD-1 TGE inh 31 | GLD-1 TGE cf inactive
CCC(C)C(NC(=O)C1CCC(C)CC1)C(=O)NCc1ccccn1 (stereo not drawn)	none
COC(=O)CCC(=O)OC1(C)C(=O)C=C2C=C(C3CC3)N(CC(C)C)C=C2C1=O (stereo not drawn)	none (no result: E coli Lon inh, GLD-1 TGE inh, MCL1 BIM primary, BCLXL inh)
O=C(C1CCN(S(=O)(=O)c2c(Cl)cccc2Cl)CC1)N1CCCCCCC1	E coli Lon inh 18.2 (no result: EBV gp42 inh) | eLon confirm inactive
Cc1cc(C)c2nc(N(CCN(C)C)C(=O)c3ccc4ccccc4c3)sc2c1	E coli Lon inh 20 (no result: EBV gp42 inh) | eLon confirm inactive
CCN1C(=O)c2ccccc2S(=O)c2ccc(C(=O)N3CCCCCC3)cc21 (stereo not drawn)	E coli Lon inh 44.8 | eLon confirm inactive
O=C(C(=O)N1CCN(c2ccccc2)CC1)c1cn(CC(=O)N2CCCCCC2)c2ccccc12	GLD-1 TGE inh 31 (no result: EBV gp42 inh) | GLD-1 TGE cf inactive
Cc1ccc(C(=O)Nc2nc(=O)n(C(=O)c3ccccc3C)s2)cc1	E coli Lon inh 19.1 | eLon confirm 30.5
COC(=O)Nc1ccc2c(c1)OCO2	none
COC/C=C/C1=CC2=CC(=O)C(C)(OC(=O)c3cnc4ccccc4n3)C(=O)C2=CN1C(CO)CO (stereo not drawn)	none
COC(=O)c1ccsc1NC(=O)CSc1nnnn1-c1ccccc1SC	E coli Lon inh 20.1 | eLon confirm inactive
CCOC(=O)C1=C(C)NC(=O)CC1c1ccccc1 (stereo not drawn)	none
CSCCC(NC(=O)c1ccco1)C(=O)N1CCCCCCC1 (stereo not drawn)	E coli Lon inh 21 (no result: EBV gp42 inh) | eLon confirm inactive
COc1ccc(C2(c3ccc(OC(C)=O)cc3OC(C)=O)CC(c3ccccc3)NC(=S)N2)cc1 (stereo not drawn)	E coli Lon inh 20.6 | eLon confirm inactive
CC(Cc1ccccc1)NC(=O)CCNNC(=O)c1ccncc1 (stereo not drawn)	none (no result: MEX-5 binding, EBV gp42 inh, GLD-1 TGE inh, MCL1 BIM primary, BCLXL inh)
Cc1c(C(C)CCCO)oc(=O)c2c1Oc1c(C)c(C(C)C[C@H](C)O)oc(=O)c1C2 (stereo partly drawn)	none (no result: MEX-5 binding, EBV gp42 inh)
C#CC[N+](C)(C)CCN1C(=O)C2C(c3ccccc3)C=CC(c3ccccc3)C2C1=O (stereo not drawn)	none
Clc1ccc(/C=N/c2c(-c3ccco3)nc3ccccn23)cc1	E coli Lon inh 26.4, GLD-1 TGE inh 45.2, MCL1 BIM primary 47.0, BCLXL inh 39.1 | GLD-1 TGE cf 43.8 | eLon confirm inactive
